Legend:
Assay in all cases: PBM binding z-score (relative to random genomic background probes); higher = stronger binding; sequences stand for … in GC…GCGATTGACAGCGTAGAATGAAGG
[1] = tested on: FXR:RXRa (NR concentration 270 nM, RXRa partner concentration 90 nM)
In short: (§1)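 Custom Agilent 4×180K protein-binding microarrays carried double-stranded probes, each with a 34-nt variable region. These regions held direct-repeat seeds, single-nucleotide variants, half-site ablations and random human genomic background sequences. Ligand-free nuclear receptor dimers were incubated on the arrays for 1 h, antibodies against each partner (one per run) detected binding, and scanned fluorescence was regression-normalized. Binding z-scores take the random background probes as reference.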

[2] = tested on: LXRa:RXRa (NR concentration 270 nM, RXRa partner concentration 90 nM)
In short: as §1

[3] = tested on: LXRa homodimer (NR concentration 270 nM)
In short: as §1

[4] = tested on: LXRb:RXRa (NR concentration 270 nM, RXRa partner concentration 90 nM)
In short: as §1

[5] = tested on: LXRb homodimer (NR concentration 270 nM)
In short: as §1

[6] = tested on: PPARa:RXRa (NR concentration 270 nM, RXRa partner concentration 90 nM)
In short: as §1

[7] = tested on: PPARg:RXRa (NR concentration 180 nM, RXRa partner concentration 90 nM)
In short: as §1

[8] = tested on: PPARg:RXRa 270nM:90nM, anti-RXR (NR concentration 270 nM, RXRa partner concentration 90 nM)
In short: as §1

[9] = tested on: PPARg:RXRa 30nM:10nM, anti-RXR (NR concentration 30 nM, RXRa partner concentration 10 nM)
In short: as §1

[10] = tested on: PPARg:RXRa 90nM:30nM, anti-RXR (NR concentration 90 nM, RXRa partner concentration 30 nM)
In short: as §1

[11] = tested on: PPARg:RXRa DBDmut IVT, anti-RXR (DBD mutation: RXRa K156A/R161A, NR concentration 270 nM, RXRa partner concentration 90 nM)
In short: as §1

[12] = tested on: PPARg:RXRa IVT, anti-PPARg (NR concentration 270 nM, RXRa partner concentration 90 nM)
In short: as §1

[13] = tested on: PPARg DBDmut:RXRa IVT, anti-PPARg (DBD mutation: PPARg1 K132A/R137A, NR concentration 270 nM, RXRa partner concentration 90 nM)
In short: as §1

[14] = tested on: PPARg DBDmut IVT, anti-PPARg (DBD mutation: PPARg1 K132A/R137A, NR concentration 270 nM)
In short: as §1

[15] = tested on: PPARg homodimer (NR concentration 180 nM)
In short: as §1

[16] = tested on: PXR:RXRa (NR concentration 270 nM, RXRa partner concentration 90 nM)
In short: as §1

[17] = tested on: PXR homodimer (NR concentration 270 nM)
In short: as §1

[18] = tested on: RARa:RXR (NR concentration 270 nM, RXRa partner concentration 90 nM)
In short: as §1

[19] = tested on: RARa homodimer (NR concentration 270 nM)
In short: as §1

[20] = tested on: RARb:RXRa (NR concentration 270 nM, RXRa partner concentration 90 nM)
In short: as §1

Row | Sequence | PBM binding z-score [1] | PBM binding z-score [2] | PBM binding z-score [3] | PBM binding z-score [4] | PBM binding z-score [5] | PBM binding z-score [6] | PBM binding z-score [7] | PBM binding z-score [8] | PBM binding z-score [9] | PBM binding z-score [10] | PBM binding z-score [11] | PBM binding z-score [12] | PBM binding z-score [13] | PBM binding z-score [14] | PBM binding z-score [15] | PBM binding z-score [16] | PBM binding z-score [17] | PBM binding z-score [18] | PBM binding z-score [19] | PBM binding z-score [20]
1 | ATACCAAGGTGATTGTGAGGTCGTTGATACTAAC | 2.01 | 2.09 | 1.51 | 1.81 | 0.313 | 1.79 | 0.442 | 0.649 | 0.0726 | 0.48 | 0.693 | 1.27 | 0.771 | 0.654 | 1.27 | 3.13 | 2.05 | 2.22 | 0.72 | 1.41
2 | TCTTGTAGATCAGAGGTTAAGAAAGCCGAAGCCT | 0.507 | 1.04 | -0.0177 | 1.4 | -0.128 | 2.87 | 4.35 | 5.58 | 4.79 | 5.63 | 1.58 | 2.04 | 0.138 | 0.179 | 0.818 | 0.951 | -0.359 | 1.48 | -0.453 | 0.915
3 | CGAACTAGCTCAGAACAGGACAGTGAAGGATGAT | -0.682 | -0.642 | -0.0403 | -0.877 | -0.565 | -0.547 | 0.544 | -0.694 | -0.189 | -0.609 | -0.0249 | -0.714 | -0.195 | 0.0741 | -0.71 | -0.669 | 0.0442 | -0.393 | 0.354 | -0.236
4 | ATGGAAAGGTCGAGGTGAGTATAGAGAAAGGGAA | 4.15 | 3.47 | 0.547 | 2.81 | 0.956 | 4.69 | 3.21 | 4.02 | 1.44 | 2.83 | 0.536 | 2.48 | 1.74 | 0.527 | 1.67 | 2.55 | 1.05 | 3.1 | 1.32 | 4.07
5 | TAGCCTAGGTCATTGGGCCTGTATAGTACGCATC | 4.24 | 3.47 | 0.96 | 2.39 | -0.0318 | 3.52 | 2.18 | 2.86 | 0.506 | 1.59 | 2.39 | 3.03 | -0.124 | -0.181 | 1.46 | 1.65 | -0.0817 | 2.37 | -0.457 | 3.55
6 | GGAACGAGGGCCAGTTGATAGCAGAGTTTGATGG | -0.532 | -0.8 | -0.645 | -1.21 | -0.96 | -0.53 | 0.258 | -0.67 | -0.491 | -0.758 | 0.134 | -0.54 | -0.953 | -0.88 | -0.513 | -0.515 | -0.158 | -0.522 | -1.03 | 0.217
7 | GCAGACAAGTGAAACGCAGGTAACTCAGGGTGGC | -0.375 | -0.79 | -0.665 | -0.901 | -1.26 | -0.28 | 0.44 | -0.661 | -0.558 | -0.468 | -0.601 | -0.398 | -0.525 | -1.2 | -0.82 | -0.683 | -0.723 | -0.207 | -0.732 | -1.75
8 | CAGCCTAGGTCGGGGCCAGTATAGGAGGAACGTT | -0.375 | -0.409 | -0.6 | -0.47 | -1.25 | -0.00359 | -0.199 | -0.885 | -1.38 | -0.981 | -0.532 | -0.678 | -0.979 | -1.04 | -0.152 | -0.445 | -0.795 | -0.269 | -1.01 | 1.02
9 | CAAACTAGATCAAGGTCAAAGTCGGTTTGTGCCA | 4.53 | 4.46 | 3.64 | 3.65 | 0.973 | 4.54 | 3.63 | 3.99 | 1.31 | 2.91 | 3.37 | 3.93 | 1.86 | -0.496 | 1.73 | 4.01 | 1.98 | 3.96 | 0.755 | 3.92
10 | CCTACTAGGCCAAAGGTCATTGATTCCAATGCTC | 5.07 | 5.49 | 4.69 | 5.36 | 1.48 | 6.66 | 12.3 | 10.5 | 11.4 | 11.8 | 6.51 | 7.41 | 1.46 | 1.49 | 3.89 | 5.56 | 2.25 | 6.39 | 2.46 | 4.79
11 | ACAGACCGGTGAGTGAAGGTAACTCAGCTGGACG | -0.151 | -0.178 | -0.654 | -0.711 | -0.849 | -0.708 | 0.147 | -0.715 | -0.631 | -1.01 | -0.439 | -0.283 | -0.662 | -1.09 | -0.786 | -0.593 | -0.655 | -0.54 | -0.997 | -0.197
12 | GCTAGCAGGCCATATGGGTCACTCAATGACGGGC | 0.207 | 0.285 | -0.185 | 0.489 | -0.907 | 1.98 | 1.57 | 1.27 | -0.31 | 0.766 | 1.57 | 2.68 | -0.447 | -0.866 | -0.0235 | 0.585 | -0.337 | 1 | -0.311 | 1.62
13 | TCATATAGTTAAAGGTGAAAGTCGAACGATATGA | 0.692 | 1.27 | -0.183 | 1.25 | 0.00404 | 2.69 | 2.49 | 3.41 | 3.96 | 3.79 | 1.5 | 1.85 | 0.7 | 1.07 | 1.1 | 0.912 | -0.26 | 1.47 | 0.716 | 2.05

— the supplement of paper PMC6555819
